The nature of this assay: activators of LNCaP cell differentiation, retest, confirmation, side scatter shift, flow cytometry (AID 1069).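 Also: LNCaP human prostate cancer cells in low-serum medium with charcoal-stripped FBS; percent of cells with raised granularity gated so DMSO controls show 10%.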 Particulars: 4 d, side scatter shift, at 10 µM, stronger effect = higher value. On the technique in general: Flow cytometry measures light scatter and fluorescence of single cells or particles in a stream.
Turning to `Cc1cc(=O)c2ccccc2[nH]1`, the side scatter shift was 2.3%.
As for `Cc1cccc(-c2nc(CN3CCCC(C(=O)NC4CCCCCC4)C3)c(C)o2)c1` (stereo not drawn), the side scatter shift is 10.8%.
As for `COc1ccc(N2CCN(c3oc(COc4ccccc4Cl)nc3C#N)CC2)cc1`, the figure is 9.2%.
Next, `COc1ccc(Cc2n[nH]c(=O)c3ccccc23)cc1OC`: 5.7%; `COc1ccc2nc(NC(=O)C(NS(=O)(=O)c3cccs3)C(C)C)sc2c1` (stereo not drawn): 3.1%.
As for `O=C(NCCCN1CCOCC1)c1cc2c(s1)CSC2`, the figure is 9.2%.
On to `Cn1nc(-c2ccc(Cl)cc2)c2cc(C(=O)NCCCN3CCOCC3)sc21`, for which the side scatter shift was 27.4%.
Next, `Cc1ccc(Cl)cc1N1CCN(C(=O)c2cc3c(=O)n(C)c4ccccc4c3n2C)CC1`: 22.5%.
As for `COc1ccc(NC(=O)NCCCN2CCN(c3cc(C)ccc3C)CC2)cc1`, the side scatter shift was found to be 7.1%.
Next, `COc1ccc(N2CCN(CCCNC(=O)C3(S(=O)(=O)c4ccc(Cl)cc4)CC3)CC2)cc1`: 2.45%; `Cc1ccc(CN2CCSc3ccc(C(=O)N4CCN(c5ncccn5)CC4)cc32)cc1`: 7.2%.
On to `CCN(CC)CCCNC(=O)c1cc(-c2ccc(Cl)c(Cl)c2)on1`, for which the side scatter shift was 36.7%.
On to `COc1cccc(Oc2cnc(N)nc2-c2ccc(OC)cc2O)c1`, for which the side scatter shift worked out at 6.3%.
With `COc1ccc(S(=O)(=O)Nc2ccc(F)c(Cl)c2)cc1OC`, the side scatter shift is 6.75%.
Turning to `CN(CC(O)COc1ccc(OCC(O)CN(C)C2CCCCC2)cc1)C1CCCCC1` (stereo not drawn), the side scatter shift is 8.9%.
With `CCc1ccc(-c2nc(CN3CCC(C(=O)N4CCN(c5ccccn5)CC4)CC3)c(C)o2)cc1`, the side scatter shift worked out at 32.4%.
As for `O=C(COc1ccc(S(=O)(=O)N2CCCC2)cc1Cl)NC1CC1`, the figure is 1.25%; as for `Cc1ccc2[nH]c(=O)c3cc(C(=O)N(C)Cc4ccco4)sc3c2c1`, 11.1%.

The values are drawn from PubChem BioAssay AID1069 (NMMLSC, 2008).
